Counter-ions that a name gives are not always drawn. ± gives the standard deviation of the averaged measurements.
Test system: Klebsiella pneumoniae NCTC-13439
Assay: percent growth inhibition of drug + antibiotic vs DMSO control; higher = more growth inhibition
Settings: antibiotic (0.125x MIC): tigecycline; 7 µM

Structure (SMILES)	percent growth inhibition [%]
CO[C@H]1/C=C/O[C@@]2(C)Oc3c(C)c(O)c4c(O)c(c(/C=N/N5CCN(C6CCCC6)CC5)c(O)c4c3C2=O)NC(=O)/C(C)=C\C=C\[C@H](C)[C@H](O)[C@@H](C)[C@@H](O)[C@@H](C)[C@H](OC(C)=O)[C@@H]1C [Rifapentine]	14.7 ± 5.3
CN(C)c1ccc(O)c2c1C[C@H]1C[C@H]3[C@H](N(C)C)C(O)=C(C(N)=O)C(=O)[C@@]3(O)C(O)=C1C2=O [Minocycline hydrochloride]	-1.9 ± 6.7
NC[C@@H]1O[C@H](O[C@H]2[C@@H](O)[C@H](O[C@@H]3[C@@H](O)[C@H](N)C[C@H](N)[C@H]3O[C@H]3O[C@H](CO)[C@@H](O)[C@H](O)[C@H]3N)O[C@@H]2CO)[C@H](N)[C@@H](O)[C@@H]1O [Paromomycin sulfate]	6.3 ± 3
O=C1OCCN1/N=C/c1ccc([N+](=O)[O-])o1 [Furazolidone]	26.3 ± 2.4
CN[C@@H]1[C@@H](O[C@H]2O[C@H](CO)[C@@H](N)[C@H](O)[C@H]2O)OC2C[C@@H](N)[C@@H](O[C@H]3[C@H](O)[C@@H](O)[C@H](N)C[C@@H]3N)OC2[C@@H]1O (stereo partly specified) [Apramycin]	35.7 ± 13
O=C(O)c1cn(-c2ccc(F)cc2)c2cc(N3CCNCC3)c(F)cc2c1=O [Sarafloxacin]	50 ± 14
OCCOCCN1CCN(C2=Nc3ccccc3Sc3ccccc32)CC1 [Quetiapine hemifumarate]	-9.2 ± 16
CO[C@H]1/C=C/O[C@@]2(C)Oc3c(C)c(O)c4c(O)c(c5c(nc6cc(C)ccn65)c4c3C2=O)NC(=O)/C(C)=C\C=C\[C@H](C)[C@H](O)[C@@H](C)[C@@H](O)[C@@H](C)[C@H](OC(C)=O)[C@@H]1C [Rifaximin]	7.05 ± 5.2
CC[C@H]1OC(=O)[C@H](C)[C@@H](O[C@H]2C[C@@](C)(OC)[C@@H](O)[C@H](C)O2)[C@H](C)[C@@H](O[C@@H]2O[C@H](C)C[C@H](N(C)C)[C@H]2O)[C@](C)(O)C[C@@H](C)CN(C)[C@H](C)[C@@H](O)[C@]1(C)O [Azithromycin]	64.2 ± 2.8

Same assay, conditions: antibiotic (0.125x MIC): tigecycline; 20 µM

Structure (SMILES)	percent growth inhibition [%]
CO[C@H]1/C=C/O[C@@]2(C)Oc3c(C)c(O)c4c(O)c(c(/C=N/N5CCN(C6CCCC6)CC5)c(O)c4c3C2=O)NC(=O)/C(C)=C\C=C\[C@H](C)[C@H](O)[C@@H](C)[C@@H](O)[C@@H](C)[C@H](OC(C)=O)[C@@H]1C [Rifapentine]	42.9 ± 12
CN(C)c1ccc(O)c2c1C[C@H]1C[C@H]3[C@H](N(C)C)C(O)=C(C(N)=O)C(=O)[C@@]3(O)C(O)=C1C2=O [Minocycline hydrochloride]	49.8 ± 7.5
CO[C@H]1/C=C/O[C@@]2(C)Oc3c(C)c(O)c4c(c3C2=O)C2=NC3(CCN(CC(C)C)CC3)NC2=C(NC(=O)/C(C)=C\C=C\[C@H](C)[C@H](O)[C@@H](C)[C@@H](O)[C@@H](C)[C@H](OC(C)=O)[C@@H]1C)C4=O [Rifabutin]	30.9 ± 7.2
CN[C@@H]1[C@@H](O[C@H]2O[C@H](CO)[C@@H](N)[C@H](O)[C@H]2O)OC2C[C@@H](N)[C@@H](O[C@H]3[C@H](O)[C@@H](O)[C@H](N)C[C@@H]3N)OC2[C@@H]1O (stereo partly specified) [Apramycin]	100 ± 0.19
O=C(O)c1cn(-c2ccc(F)cc2)c2cc(N3CCNCC3)c(F)cc2c1=O [Sarafloxacin]	99.57 ± 0.39
OCCOCCN1CCN(C2=Nc3ccccc3Sc3ccccc32)CC1 [Quetiapine hemifumarate]	-7.45 ± 10
CO[C@H]1/C=C/O[C@@]2(C)Oc3c(C)c(O)c4c(O)c(c5c(nc6cc(C)ccn65)c4c3C2=O)NC(=O)/C(C)=C\C=C\[C@H](C)[C@H](O)[C@@H](C)[C@@H](O)[C@@H](C)[C@H](OC(C)=O)[C@@H]1C [Rifaximin]	50.7 ± 4

From the supplement of paper PMC6658780
